Results reported in PubChem BioAssay AID798 (PCMD, 2007).
Among all 220,000 compounds or so, about 300 (0.14%) were called active.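 The calls were made as follows: active = inhibition of at least 40%; inactive = inhibition below 40%.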 The entries come from a sample that favours actives as a whole.

Target: Coagulation factor XI (Homo sapiens) (UniProt P03951)
Experiment: human FXIa protease inhibitors, primary screen, biochemical, 1536-well (AID 798);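 also: fluorescence of freed AMC excited at 355 nm; 0% = enzyme without compound and 100% = no enzyme blank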
Details: purified FXIa, Boc-Glu-Ala-Arg-AMC fluorogenic substrate; at 5 µM; stronger effect = higher value

Coagulation factor XI (Homo sapiens), sequence (P03951 19-387 limits assumed): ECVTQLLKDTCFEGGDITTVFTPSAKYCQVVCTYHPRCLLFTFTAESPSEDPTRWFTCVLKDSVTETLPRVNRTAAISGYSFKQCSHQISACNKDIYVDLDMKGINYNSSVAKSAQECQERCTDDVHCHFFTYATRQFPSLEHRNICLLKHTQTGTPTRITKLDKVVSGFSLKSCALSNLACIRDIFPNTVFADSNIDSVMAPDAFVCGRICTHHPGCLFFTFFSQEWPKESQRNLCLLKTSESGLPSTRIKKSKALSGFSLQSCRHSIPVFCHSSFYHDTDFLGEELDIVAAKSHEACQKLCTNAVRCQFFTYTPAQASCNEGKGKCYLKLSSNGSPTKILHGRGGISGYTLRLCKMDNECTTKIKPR
Coagulation factor XI (Homo sapiens), sequence (P03951 388-625 limits assumed): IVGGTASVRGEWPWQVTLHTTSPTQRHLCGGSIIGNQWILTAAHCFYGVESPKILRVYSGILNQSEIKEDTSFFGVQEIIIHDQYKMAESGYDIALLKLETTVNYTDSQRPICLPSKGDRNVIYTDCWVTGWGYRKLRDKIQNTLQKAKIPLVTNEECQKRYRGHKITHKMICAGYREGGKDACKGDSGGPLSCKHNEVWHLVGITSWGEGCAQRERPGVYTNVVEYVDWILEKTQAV

| SMILES | inhibition |
| --- | --- |
| C/C(Cc1ccccc1)=N\NC(=O)CNC(=O)c1cccc(Br)c1 | 9.13% (inactive) |
| C#CCNc1ccc(C(=O)OCC)cc1 | 0.47% (inactive) |
| Cc1cccc(NC(=O)c2cc(N3C(=O)CCC3=O)ccc2Cl)n1 | 45.3% (active) |
| CCOc1ccc(Oc2nc(C)cc(OC)n2)nn1 | 4.79% (inactive) |
| Cc1cccc(NC(=O)c2ccc3ccccc3n2)n1 | 0.23% (inactive) |
| CC(C)(C)CC(C)(C)NCC(O)COCCOc1ccc(Br)cc1 (stereo unspecified) | 1.54% (inactive) |
| CCN=c1sc(C(=O)Nc2ccccc2)c(C)n1CC | -2.02% (inactive) |
| O=c1[nH]c(CN2CCOCC2)nc2scc(-c3ccccc3)c12 | -11.5% (inactive) |
| O=C(NCC(=O)N(CC1CCCO1)C(C(=O)NC1CCCCC1)c1ccccc1)c1ccco1 (stereo unspecified) | -1.28% (inactive) |
| Cc1cccc2c1N(CCOc1ccccc1)C(=O)C2=O | 1.94% (inactive) |
| CC(C(=O)NCC1CCCCC1)N(C)Cc1cccc(Cl)c1 (stereo unspecified) | 0.53% (inactive) |
| CN1CCN(C(=O)CCc2ncc(C(F)(F)F)cc2Cl)CC1 | 7.14% (inactive) |
| CCOC(=O)COc1cc(OCC(=O)OCC)c2c(=O)cc(-c3ccccc3)oc2c1 | -3.59% (inactive) |
| S=c1nc2ccccc2c2nc(-c3cccnc3)[nH]n12 | -1.46% (inactive) |
| NC(=O)C1CCN(C(=O)COc2cccc3cccnc23)CC1 | 0.03% (inactive) |
| COC(=O)c1cc(C(=O)OCC(=O)Nc2cc(C)on2)cc([N+](=O)[O-])c1 | -14.4% (inactive) |
| Cc1ccc(NN=C2C(=O)OC(C)(C)OC2=O)c(C)c1 | -3.38% (inactive) |
| Cc1nc(N)[nH]c(=O)c1Oc1cccc(C(F)(F)F)c1 | -2.42% (inactive) |
| C/C(=N/NC(=O)CC(=O)N/N=C(\C)c1ccc([N+](=O)[O-])cc1)c1ccc([N+](=O)[O-])cc1 | 0.21% (inactive) |
| O=C(NCc1ccccc1Cl)NC(=O)c1csc([N+](=O)[O-])c1 | -0.45% (inactive) |
| Cc1cnc(NC(=O)c2ccccn2)s1 | -1.62% (inactive) |
| Cc1ccc(NCc2n[nH]c(=S)n2-c2ccccc2)cc1Cl | 0.9% (inactive) |
| CC(C)C(NC(=O)C1CCC(C(C)(C)C)CC1)C(=O)NCCCN1CCCCC1 (stereo unspecified) | -3.84% (inactive) |

| SMILES | inhibition |
| --- | --- |
| C=CC(COCc1ccccc1)N(Cc1ccccc1)S(=O)(=O)c1ccccc1Br (stereo unspecified) | -5.35% (inactive) |
| COc1ccc(CN(C(=O)c2cccs2)c2nccs2)cc1OC | 0.51% (inactive) |
| CC(C)C(O)C1CCN(Cc2nc(Cc3ccccc3Cl)no2)CC1 (stereo unspecified) | -1.58% (inactive) |
| CCC1SC(CC)C(=O)N(CC(=O)NC2CCCCC2)C1=O (stereo unspecified) | 26% (inactive) |
| O=C(N/N=C/c1cc2c(cc1Br)OCO2)C1COc2ccccc2O1 (stereo unspecified) | -10.7% (inactive) |
| O=C(CSc1nnnn1-c1ccc(O)cc1)N1N=C(c2ccc3ccccc3c2)CC1c1ccccc1 (stereo unspecified) | 8.65% (inactive) |
| Cc1c(Cl)cccc1NC(=O)Nc1ccc(C(=O)N2CCCC2)cc1 | 18.9% (inactive) |
| COc1ccccc1CN(C)c1nnnn1-c1ccccc1 | -0.22% (inactive) |
| COc1ccc(OCc2n[nH]c(=S)n2N)cc1 | -0.79% (inactive) |
| Cc1noc(C)c1S(=O)(=O)N1CCCC(C(=O)Nc2nccs2)C1 (stereo unspecified) | 1.07% (inactive) |
| CCOC(=O)c1ccccc1NC(=S)N1CCC(C(N)=O)CC1 | -1.65% (inactive) |
| O=C(NCc1ccc(F)cc1)C1CCC(CNc2c(N3CCOCC3)c(=O)c2=O)CC1 (stereo unspecified) | 1.9% (inactive) |
| O=C(Nc1ccc(Cl)cc1)Nc1ccc(C(=O)N2CCOCC2)cc1 | 4.9% (inactive) |
| Nc1[nH]c(=S)nc2nc(-c3ccccc3)c(-c3ccccc3)nc12 | 4.09% (inactive) |
| COc1cc(-c2nnn(CC(=O)NCc3ccccc3)n2)cc(OC)c1OC | 3% (inactive) |
| CNc1ccc([N+](=O)[O-])cc1C(=O)O | -2.33% (inactive) |
| NC(=O)COC(=O)c1cc(S(=O)(=O)N2CCN(c3ccccc3)CC2)ccc1Cl | -1.04% (inactive) |
| CCc1nc(C)cn1S(=O)(=O)c1cc([N+](=O)[O-])ccc1Cl | -5.64% (inactive) |
| CCOc1ccc(/C=C2\SC(=S)N(NC(=O)c3ccncc3)C2=O)cc1OC | 6.9% (inactive) |
| Cc1ccc(S(=O)(=O)N2CCN(CC(=O)N/N=C/c3cc([N+](=O)[O-])ccc3Cl)CC2)cc1 | 3.33% (inactive) |
| COC(=O)c1ccc(S(=O)(=O)NCc2ccccc2)n1C | 13.2% (inactive) |
| COCCNC(=S)N1CCC(NC(=O)C23CC4CC(CC(C4)C2)C3)CC1 | -6.69% (inactive) |
| Cc1ccccc1Cn1c2ccccc2c2cnn(CC(=O)NCc3ccco3)c(=O)c21 | -0.28% (inactive) |

| SMILES | inhibition |
| --- | --- |
| O=C(Cn1cc(C(F)(F)F)ccc1=O)N/N=C/c1ccc(Cl)cc1Cl | 6.17% (inactive) |
| O=C(NCc1cccs1)c1cc(-c2ccccn2)nc2ccc(Br)cc12 | -1.15% (inactive) |
| Cc1ccc(NC(=O)C2CCCN(S(=O)(=O)c3c(C)noc3C)C2)c(C)c1 (stereo unspecified) | -3.38% (inactive) |
| COCCN(C(=S)Nc1cccc(Cl)c1C)C(C)c1ccco1 (stereo unspecified) | -2.82% (inactive) |
| C=CCN(C(=O)Nc1ccc2c(c1)nc(C)n2C)c1ccccc1 | 26.2% (inactive) |
| COC(=O)c1sccc1-n1cccc1C(=O)C(=O)N1CCCCC1 | 0.21% (inactive) |
| CC(C)Cc1nnc(NC(=O)CCC(=O)Nc2ccc3cn[nH]c3c2)s1 | 5.73% (inactive) |
| O=C1N/C(=C/c2cccn2-c2ccccc2)C(=O)N1c1cccc(Cl)c1 | -9.57% (inactive) |
| O=C(COc1ccccc1[N+](=O)[O-])N/N=C/c1ccc[nH]1 | 2.13% (inactive) |
| O=C(C1CCN(C2CCN(Cc3cccc4c3OCO4)CC2)CC1)N1CCOCC1 | -4.01% (inactive) |
| O=C(Cc1ccc(F)cc1)N1CCN=C1SCc1cccc([N+](=O)[O-])c1 | -3.4% (inactive) |
| O=C(COC(=O)C12CC3CC(CC(O)(C3)C1)C2)NC12CC3CC(CC(C3)C1)C2 | -0.93% (inactive) |
| COc1ccc(SC[C@H](Cc2ccccc2)N2CCN(CCc3ccccc3)CCC2=O)cc1 | 0.67% (inactive) |
| Cc1cc(C(=O)CSc2nc(N)cc(=O)[nH]2)c(C)n1Cc1ccco1 | -4.8% (inactive) |
| COC(=O)CCCC1=CC2=CC(=O)C(C)(OC(=O)c3cccs3)C(=O)C2=CN1CC1CC1 (stereo unspecified) | 0.2% (inactive) |
| COc1ccc(OC)c(C(=O)c2ccc(C(=O)N3CCN(Cc4csc(C)n4)CC3)cc2)c1 | 1.41% (inactive) |
| Cc1ccc(C(=O)COC(=O)c2cccc(N3C(=O)c4c(C)nc5ccccc5c4C3=O)c2)cc1C | 8.56% (inactive) |
| CCOC(=O)C1CCN(C(=O)Nc2cccc(OC)c2)CC1 | -1.56% (inactive) |
| CC(NC(=S)NNS(=O)(=O)c1ccc(C(C)(C)C)cc1)c1ccccc1 (stereo unspecified) | -2.57% (inactive) |
| O=c1nc(N/N=C/c2ccco2)cn[nH]1 | -0.64% (inactive) |
| Cc1nc(N2CCOCC2)sc1C(=O)NN | -11.6% (inactive) |
| Cc1cc(C(=O)OCC(=O)Nc2nnc(C(C)C)s2)c2ccccc2n1 | -3.05% (inactive) |
| COc1cccc(N2C(=O)CC(N3CCc4ccccc4C3)C2=O)c1 (stereo unspecified) | -2.99% (inactive) |

| SMILES | inhibition |
| --- | --- |
| CCOC(=O)CNc1nc(Cl)nc(Nc2ccccc2)n1 | -1.06% (inactive) |
| COc1ccc(OC)c(Cc2nnc(CCC(=O)NC3CCCC3)o2)c1 | 4.91% (inactive) |
| C/C(Cc1ccccc1)=N\NC(=O)CNC(=O)c1ccc2c(c1)OCCO2 | -2.1% (inactive) |
| CC(C)(C)NC(=O)C(=O)NN=C1CCCCCCC1 | -1.87% (inactive) |
| CCOC(=O)c1ccc(NC(=O)Cn2cnc3cc(C)c(C)cc32)cc1 | -1.09% (inactive) |
| C[N+]1(CC(O)COc2ccccc2)CCN(C(=O)c2ccc([N+](=O)[O-])cc2)CC1 (stereo unspecified) | 0.51% (inactive) |
| Cc1c(NC(=O)C(=O)N/N=C/c2cccs2)c(=O)n(-c2ccccc2)n1C | -2.28% (inactive) |
| Cc1ccccc1C(=O)Nc1ccc(N2CCCCCC2)cc1 | -3.76% (inactive) |
| CCOc1cc(CO)ccc1OCC(=O)N1CCCCC1 | 40.9% (active) |
| COc1ccc(/C=N/n2c(C)cc(C)cc2=O)cc1 | 44.1% (active) |
| CCOc1ccc(Br)cc1S(=O)(=O)N1CCC(C(=O)O)CC1 | -8.82% (inactive) |
| CCSC1=NCCN1C(=O)c1ccc(S(=O)(=O)N(CC)CC)cc1 | -2.2% (inactive) |
| Cc1ccc(NC(=O)NC(=O)CSc2nnc(-c3ccc(OC(F)F)cc3)n2N)c(C)c1 | 3.67% (inactive) |
| Cc1cc(-c2csc(N)n2)c(C)n1-c1ccccc1 | 2.06% (inactive) |
| O=C(NCc1cccnc1)Nc1cccc(NC(=O)NCc2cccnc2)c1F | -0.25% (inactive) |
| O=C(Nc1ccc(Cl)cc1)Nc1ccc(Oc2cccnc2)nc1 | -6.3% (inactive) |
| Cc1cccc(Cn2cnc3c(N)c(C)c(C)cc32)c1 | -1.66% (inactive) |
| COc1ccc(CNC(=O)COC(=O)/C=C/c2ccc(S(=O)(=O)N3CCOCC3)cc2)cc1 | -3.11% (inactive) |
| O=S(=O)(Nc1ccc2cn[nH]c2c1)c1ccccc1 | -7.54% (inactive) |
| COc1cc(/C=C2/C(=O)ON=C2C)ccc1OCc1cccc(F)c1 | -3.35% (inactive) |
| Cc1ccc(Sc2ccncc2S(N)(=O)=O)cc1 | 5.95% (inactive) |
| Cc1cccc(Oc2c([N+](=O)[O-])c(=O)n(C)c3ccccc23)c1 | -4.16% (inactive) |
